± gives the standard deviation of the averaged measurements.
Legend:
Experiment in all cases: cell viability (% of vehicle); higher = less cytotoxic
HCI01 [1] = cells of a triple-negative basal-like breast cancer xenograft; conditions: 1 µM; 72 h
UCD52 [2] = cells of a triple-negative basal-like breast cancer xenograft; conditions: 1 µM; 72 h
WHIM2 [3] = cells of a triple-negative basal-like breast cancer xenograft; conditions: 1 µM; 72 h
WHIM30 [4] = cells of a triple-negative basal-like breast cancer xenograft; conditions: 1 µM; 72 h
HCI01 [5] = conditions: 10 µM; 72 h
HCI03 = cells of an ER-positive luminal breast cancer xenograft; conditions: 10 µM; 72 h
HCI09 = cells of a triple-negative luminal androgen receptor type breast cancer xenograft; conditions: 10 µM; 72 h
HCI11 = cells of an ER-positive luminal breast cancer xenograft; conditions: 10 µM; 72 h
HCI13 = cells of an ER-positive luminal breast cancer xenograft; conditions: 10 µM; 72 h
HCI16 = cells of a triple-negative basal-like breast cancer xenograft; conditions: 10 µM; 72 h
UCD52 [6] = conditions: 10 µM; 72 h
WHIM2 [7] = conditions: 10 µM; 72 h
WHIM30 [8] = conditions: 10 µM; 72 h

Row | Compound | cell viability (HCI01 [1]) | cell viability (UCD52 [2]) | cell viability (WHIM2 [3]) | cell viability (WHIM30 [4]) | cell viability (HCI01 [5]) | cell viability (HCI03) | cell viability (HCI09) | cell viability (HCI11) | cell viability (HCI13) | cell viability (HCI16) | cell viability (UCD52 [6]) | cell viability (WHIM2 [7]) | cell viability (WHIM30 [8])
1 | CN(C)c1ccc(C(=C2C=CC(=[N+](C)C)C=C2)c2ccc(N(C)C)cc2)cc1.[Cl-] [Crystal Violet] | 74.7 | 61.1 | 51.2 | 40.8 | 28.8 ± 4.1 | 48.9 | 26.9 ± 4.8 | 28.1 | 24.73 ± 0.16 | 56.7 | 29.6 ± 3.3 | 46.7 ± 15 | 36.8 ± 2.2
2 | CC(C)Nc1cc(-c2c[nH]c(C(=O)NC(CO)c3cccc(Cl)c3)c2)c(Cl)cn1 (stereo not drawn) | 84.8 | 59.1 | 72.7 | 78.4 | 39 ± 8.9 | 135 | 36.8 ± 21 | 81.7 | 43.5 ± 2.5 | 106 | 56.5 ± 4 | 45.3 ± 6.3 | 104 ± 10
3 | C[C@H]1O[C@@H](O[C@H]2[C@@H](O)C[C@H](O[C@H]3[C@@H](O)C[C@H](O[C@H]4CC[C@@]5(C)[C@H](CC[C@@H]6[C@@H]5C[C@@H](O)[C@]5(C)[C@@H](C7=CC(=O)OC7)CC[C@]65O)C4)O[C@@H]3C)O[C@@H]2C)C[C@H](O)[C@@H]1O [Digoxin] | 50.6 | 25.3 | 138 | 25.7 | 35.2 ± 3 | 97.9 | 40.1 ± 17 | 69.2 | – | 45.8 | 66.6 ± 8.6 | 66.4 ± 7.6 | 41.4 ± 1.1
4 | COCCn1c2c([n+](Cc3cnccn3)c1C)C(=O)c1ccccc1C2=O.[Br-] | 29.6 | 21.3 | 21.1 | 27 | 85.5 ± 29 | 48.3 | 28.3 ± 3.6 | 60.2 | 68.9 ± 8.8 | 82.5 | 53.9 ± 8.2 | 55.5 ± 2.3 | 62.3 ± 5.1
5 | O=C(C=Cn1cnc(-c2cc(C(F)(F)F)cc(C(F)(F)F)c2)n1)NNc1cnccn1 | 67.4 | 59.5 | 66.1 | 41.8 | 41.9 ± 24 | 41 | 31.5 ± 14 | 92.7 | 35.4 ± 2.5 | 73.2 | 80.1 ± 1.8 | 70.94 ± 0.096 | 46.7 ± 0.48
6 | CC1=C(C(=O)OC(C)C)C(c2cccc([N+](=O)[O-])c2)C(C(=O)OC2CN(C(c3ccccc3)c3ccccc3)C2)=C(N)N1 (stereo not drawn) [Azelnidipine] | 93.6 | 73.5 | 85.9 | 88.3 | 33.6 ± 1.3 | 59 | 21.5 ± 0.58 | 80.4 | 41.6 ± 5.9 | 62 | 93.5 ± 6.1 | 61.3 ± 19 | 57.7 ± 26
7 | CN1CCN(CCCN2c3ccccc3Sc3ccc(C(F)(F)F)cc32)CC1.Cl.Cl [Trifluoperazine 2HCl] | 95.7 | 82.1 | 102 | 84.9 | 42.8 ± 8.5 | 57.4 | 30.2 ± 8 | 82.1 | 42.2 ± 2 | 54.1 | 33.8 ± 2.4 | 43.3 ± 3.1 | 97.8 ± 6.6
8 | Nc1ccc2cc3ccc([NH3+])cc3nc2c1.Nc1ccc2cc3ccc([NH3+])cc3nc2c1.O=S(=O)([O-])[O-] [Proflavine Hemisulfate] | 91.4 | 139 | 51.3 | 58.8 | 82.6 ± 55 | 144 | 23.3 ± 3.6 | 41.6 | – | 165 | 54.6 ± 16 | 50.3 ± 13 | 85.2 ± 2.2
9 | CN1CCC(COc2cnc(-c3cccc(Cn4nc(-c5cccc(C#N)c5)ccc4=O)c3)nc2)CC1 | 83.2 | 79.2 | 97.8 | 79.6 | 87.4 ± 46 | 45.7 | 15.5 ± 4.2 | 57.6 | 72.4 ± 35 | – | 28 ± 5.6 | 34.3 ± 2.1 | 65.8 ± 4.3
10 | COc1cccc2c1C(=O)c1c(O)c3c(c(O)c1C2=O)CC(O)(C(=O)CO)CC3OC1CC(N)C(O)C(C)O1.Cl (stereo not drawn) [Doxorubicin (Adriamycin) HCl] | 93.6 | 38.7 | 26.8 | 45.9 | 70.4 ± 23 | 196 | 29.7 ± 8.2 | 41.4 | – | 66.1 | 33.1 ± 1.4 | 35.6 ± 6.6 | 77 ± 21
11 | CS(=O)(=O)O.Cc1c(O)cccc1C(=O)NC(CSc1ccccc1)C(O)CN1CC2CCCCC2CC1C(=O)NC(C)(C)C (stereo not drawn) [Nelfinavir Mesylate] | 90.1 | 61.6 | 101 | 81.4 | 64.3 ± 30 | 92.1 | 30.1 ± 3.1 | 104 | 48.22 ± 0.17 | 53.7 | 48 ± 2 | 38.4 ± 2 | 71.9 ± 5.4
12 | Cc1c(Cl)cccc1Nc1ccccc1C(=O)O [Tolfenamic Acid] | 95.9 | 102 | 106 | 92.6 | 100 ± 30 | 118 | 80.6 ± 9.7 | 91.9 | 71.1 ± 33 | 103 | 70.7 ± 3.2 | 41.7 ± 14 | 77.7 ± 3.3
13 | O=C1C=CC=CC1=C1NC(=C2C=CC=CC2=O)N(c2ccc(C(=O)O)cc2)N1 [Deferasirox] | 87.9 | 92 | 92.2 | 98.2 | 65.5 ± 9.3 | 129 | 62 ± 39 | 107 | 62.9 ± 16 | 101 | 77.7 ± 33 | 95.2 ± 25 | 70.1 ± 1.5
14 | CCc1oc2ccccc2c1C(=O)c1cc(Br)c(O)c(Br)c1 [Benzbromarone] | 88.4 | 92.9 | 102 | 88.3 | 65.9 ± 49 | 103 | 33.8 ± 25 | 98 | 128 ± 29 | 97 | 76 ± 7.4 | 40.1 ± 12 | 95.1 ± 20

— the supplement of paper PMC6992640
